{"source": "PubChem BioAssay (NCI)", "note": "The panel holds about 83,000 compounds, 20% with a hit somewhere; the sample as a whole holds those more often.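 Step 1: grow cells in 96-well plates. Step 2: add test compound at a single concentration. Step 3: incubate 48 h. Step 4: record percent growth.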 Values without a mark were called inactive. The source made the active and inactive calls.", "data": [{"test_system": "OVCAR-5 ovarian", "assay": "NCI-60 one-dose screen, 48 h (100 = growth as untreated, 0 = no growth, -100 = all killed)", "conditions": "10 µM unless noted", "description": "Growth inhibition of the OVCAR-5 human tumor cell line is measured as a screen for anti-cancer activity. Cells are grown in 96 well plates and exposed to the test compound for 48 hours. Compounds are tested at a single concentration, which is 10^-5 M for most compounds. The reported endpoint is percent growth (GI% or GIPRCNT), where numbers from 0 - 100% represent growth inhibition, and numbers from -100% - 0 represent cell death. For example, a value of 40 represents 60% growth inhibition. A value of 0 means no net growth occurred over the course of the experiment. A value of -40 indicates 40% of cells at the beginning of the experiment died by the end of the experiment. A value of -100 means all cells are dead at the end of the experiment.\nNCI-60 Human Tumor Cell Lines Screen was performed using the standard one-dose NCI protocol, which is described in more detail at https://dtp.cancer.gov/discovery_development/nci-60/default.htm.\nCompounds with GIPRCNT values below 10 were considered active. Activity score was based on GIPRCNT using the following formula: […]\nScore is 0 for GIPRCNT values of 100 or above, 50 for GIPRCNT values of 0, and 100 for GIPRCNT values of -100.", "values": [{"compound": "COc1ccc2[nH]cc(-c3nc(N)nnc3-c3cn(C)c4ncccc34)c2c1", "growth": "77.9%"}, {"compound": "O=c1onc(-c2cc3ccccc3nc2Cl)n1-c1cccc2ccccc12", "growth": "94.8%"}, {"compound": "CCN(CC)C(=O)N/C(N)=N/c1nc2ccccc2s1", "growth": "72.4%"}, {"compound": "O=c1[nH]c2ccccc2cc1CSc1nccc(-c2ccc3ccccc3c2)n1", "growth": "93.7%"}, {"compound": "Nc1n[nH]c2cccc(C#Cc3cccc(NC(=O)c4cccc(Cl)c4)c3)c12", "growth": "53.2%"}, {"compound": "COc1cccc(/C=C/C(=O)c2ccc(OC)c(S(N)(=O)=O)c2)c1", "growth": "24.2%"}, {"compound": "N#Cc1c(-c2cccc3ccccc23)cc(-c2cccc(OCC(=O)O)c2)[nH]c1=O", "growth": "89.9%"}, {"compound": "CC1(c2cc3cc(Br)ccc3oc2=O)NC(=O)c2c(/C=C/C(=O)OC3CC4CCC3(C)C4(C)C)cccc2N1", "note": "(stereo not given)", "growth": "92.6%"}, {"compound": "CC1(C)CC[C@]2(C(=O)O)CC[C@]3(C)C(=CCC4[C@@]5(C)C[C@@H](O)[C@@H]6OC(c7ccco7)OC[C@@]6(C)C5CC[C@]43C)C2C1", "note": "(stereo not given in full)", "growth": "65.4%"}, {"compound": "C=C1CC[C@@H]2[C@]3(C)COC(c4ccccc4)O[C@@H]3CC[C@@]2(C)[C@@H]1C/C=C1/C(=O)OCC1OC(C)=O", "note": "(stereo not given in full)", "growth": "-78.5% (active)"}, {"compound": "CC(=O)Nc1cccc(Nc2nc(N[C@H]3CCCc4ccccc43)c3ccccc3n2)c1", "growth": "103%"}, {"compound": "Cc1nc(Nc2ncc(C(=O)Nc3c(C)cccc3Cl)s2)cc(N2CCN(CCCNC(=O)COc3ccc(C4CCC(=O)NC4=O)cc3)CC2)n1", "note": "(stereo not given)", "growth": "26.3%"}, {"compound": "Cc1cc2c(cc1Cl)C(=O)/C(=C/c1ccccc1)O2", "growth": "75%"}, {"compound": "Nc1cc2ccccc2c(=O)n1NC(=O)c1ccc(I)cc1", "growth": "98.1%"}, {"compound": "O=C(c1ccccc1)c1ccc2nc(-c3cccc(Cl)c3)[nH]c2c1", "growth": "107%"}, {"compound": "CCC(C)(C)c1ccc(OCCCCN2CCN(c3ccncc3)CC2)cc1", "growth": "69.2%"}, {"compound": "CN(C)c1ccnc(NCCCSC(c2ccccc2)(c2ccccc2)c2ccccc2)c1", "growth": "84.5%"}, {"compound": "COc1ccc(C(=O)/C=C/c2ccccc2Br)cc1S(N)(=O)=O", "growth": "-6.5% (active)"}, {"compound": "O=c1cc(-c2ccccc2)oc2cc(OCCCC[P+](c3ccccc3)(c3ccccc3)c3ccccc3)cc(O)c12", "growth": "-97.7% (active)"}, {"compound": "COc1ccc(C2=NN(c3ccccc3)C(c3ccc(OCc4ccccc4)c(OC)c3)C2)cc1OC", "note": "(stereo not given)", "growth": "102%"}, {"compound": "Cc1ccc(S(=O)(=O)c2nc(S(=O)(=O)c3ccc(C)cc3)c(N3CCN(C)CC3)s2)cc1", "growth": "94.1%"}, {"compound": "COc1ccc(C(SCCNCc2cc(N(C)C)ccn2)(c2ccccc2)c2ccccc2)cc1", "growth": "-13.8% (active)"}, {"compound": "Cn1cc(-c2cc(N)n3nc(-c4cn(C)c5ccccc45)cc3n2)c2cc(Br)ccc21", "growth": "5.47% (active)"}, {"compound": "CC(=O)OC[C@@]1(C)C2CC[C@]3(C)C(CC=C4C5CC(C)(C)CC[C@]5(C(=O)Nc5ccc(C)cc5)CC[C@]43C)[C@@]2(C)C[C@@H](OC(C)=O)[C@@H]1OC(C)=O", "note": "(stereo not given in full)", "growth": "95.2%"}, {"compound": "COc1cc(/C=C2\\C(=N)N=C(SCc3nc4ccccc4[nH]3)NC2=O)ccc1O", "growth": "109%"}, {"compound": "COc1c(F)ccc(C(=O)Nc2ccc3nc(NC(=O)C4CCCN(S(=O)(=O)c5cccc(Br)c5)C4)sc3c2)c1F", "note": "(stereo not given)", "growth": "104%"}, {"compound": "CCN(CC)c1ccc(/C=N/Nc2nc(-c3ccc(Br)cc3)cs2)c(O)c1", "growth": "91.5%"}, {"compound": "Cn1cc(-c2nc(N)nnc2-c2c[nH]c3ccc(F)cc23)c2cc(Br)cnc21", "growth": "14.9%"}, {"compound": "CC(=O)Nc1cccc(-c2nc3cc(-c4ccc(O)cc4)ccc3n2C)c1", "growth": "93.6%"}, {"compound": "O=[N+]([O-])c1ccc(/C=C/c2nc3ccccc3n3c(=S)[nH]nc23)cc1", "growth": "89.1%"}, {"compound": "CN1CCN(Cc2ccc(C(=O)Nc3cccc(C#Cc4cccc5[nH]nc(N)c45)c3)cc2C(F)(F)F)CC1", "growth": "-94.8% (active)"}, {"compound": "O=C1Nc2cc(Cl)ccc2/C1=C/c1cccc(OCc2ccccn2)c1", "growth": "-7.05% (active)"}, {"compound": "O=c1oc2ccccc2cc1-c1csc(N=Nc2c(O)[nH]c3ccc(Cl)cc23)n1", "growth": "116%"}, {"compound": "C#CCOc1ccc(/C=N/Nc2nc(-c3ccc(F)cc3)cs2)cc1OC", "growth": "84.9%"}, {"compound": "COc1ccc(N2N=C(c3ccc4c(c3)OCO4)CC2c2cccc(NC(=O)CCNS(=O)(=O)c3ccc(Cl)cc3)c2)cc1", "note": "(stereo not given)", "growth": "68.4%"}, {"compound": "O=C(Cn1c(/C=C/c2ccccc2)nc2ccccc2c1=O)Nc1ccccc1", "growth": "96.1%"}, {"compound": "CCOC(=O)/C=C/c1cccc2c1C(=O)NC(C)(c1cc3cc(Br)ccc3oc1=O)N2", "note": "(stereo not given)", "growth": "76.4%"}, {"compound": "COc1ccc2[nH]c(=O)c(CSc3nccc(-c4ccc(OC)c(OC)c4)n3)cc2c1", "growth": "52.4%"}, {"compound": "O=C(Cn1c2c(sc1=O)[C@H]1[C@@H](O)[C@@H](O)[C@H](O)[C@@H]1CS2)N1CCOCC1", "growth": "103%"}, {"compound": "O=C(NNc1nc2cc(F)ccc2n2c(CN3CCCCC3)ccc12)c1cnccn1", "growth": "-69.5% (active)"}]}]}
